Test results as given in PubChem BioAssay (EPA / NIEHS).
Calls of active or inactive are those of the source. How the source made its calls: active means hit-call score of the fitted dose curve at least 0.9, where 1 is the maximum; inactive means score below 0.9.

How the values were obtained:
Settings in all cases: mRNA level, 48 h; actives raise or lower the signal
[1] = read-out: Interleukin 6 (IL6), IL6 (gene 3569); assay: LTEA_HepaRG_IL6: Life Technologies and Expression Analysis (LTEA) Assay for Interleukin 6 (IL6) using HepaRG (AID 2283509)
Method in brief: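 HepaRG, ~100,000 cells/well, 48 h pre-culture; serum-free induction medium; cmpd 8-pt half-log from 100 uM, 0.5% DMSO, duplicate, 48 h. Lysis in RLT, TaqMan qRT-PCR; gain or loss vs DMSO.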

[2] = read-out: Interleukin 6 Receptor (IL6R), IL6R (gene 3570); assay: LTEA_HepaRG_IL6R: Life Technologies and Expression Analysis (LTEA) Assay for Interleukin 6 Receptor (IL6R) using HepaRG (AID 2283510);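 on AC50: TaqMan qRT-PCR signal normalized to ACTB GAPDH and POLR2A housekeeping genes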
Method in brief: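 Differentiated human HepaRG cells, plated 48 h then switched to serum-free induction medium, were dosed in duplicate for 48 h at eight half-log concentrations up to 100 uM in 0.5% DMSO. IL6R mRNA quantified by qRT-PCR, normalized to ACTB/GAPDH/POLR2A; bidirectional fit versus DMSO.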

[3] = read-out: Potassium channel subfamily K member 1 (KCNK1), KCNK1 (gene 3775); assay: LTEA_HepaRG_KCNK1: Life Technologies and Expression Analysis (LTEA) Assay for Potassium channel subfamily K member 1 (KCNK1) using HepaRG (AID 2283511)
Method in brief: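 Gain or loss of KCNK1 mRNA is the read-out, quantified by qRT-PCR against three housekeeping genes after 48 h chemical treatment of human HepaRG liver cells. Concentrations ran from 100 uM downward in half-log steps, vehicle 0.5% DMSO.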

[4] = read-out: Keratin 19 (KRT19), KRT19 (gene 3880); assay: LTEA_HepaRG_KRT19: Life Technologies and Expression Analysis (LTEA) Assay for Keratin 19 (KRT19) using HepaRG (AID 2283512)
Method in brief: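 Readout is qRT-PCR of KRT19 mRNA, normalized to ACTB, GAPDH and POLR2A, from HepaRG cells treated 48 h with eight-point half-log dilutions topping at 100 uM. Activity in either direction is scored relative to 0.5% DMSO vehicle.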

[5] = read-out: JUN Transcription Factor, JUN (gene 3725); assay: LTEA_HepaRG_JUN: Life Technologies and Expression Analysis (LTEA) Assay for JUN Transcription Factor using HepaRG (AID 2283513)
Method in brief: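 Differentiated HepaRG cells were exposed to chemicals for 48 h in serum-free induction medium, 8 concentrations from 100 uM in half-log steps, 0.5% DMSO vehicle, in duplicate. JUN mRNA was quantified by TaqMan qRT-PCR, normalized to ACTB, GAPDH, POLR2A.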

[6] = read-out: Lipase C (LIPC), LIPC (gene 3990); assay: LTEA_HepaRG_LIPC: Life Technologies and Expression Analysis (LTEA) Assay for Lipase C (LIPC) using HepaRG (AID 2283514)
Method in brief: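 Read-out is LIPC transcript level by TaqMan qRT-PCR, normalized to three housekeeping genes, after 48 h chemical treatment of human HepaRG liver cells. Curves span eight concentrations topping at 100 uM; activity in either direction scored relative to 0.5% DMSO.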

[7] = read-out: Lipoprotein lipase (LPL), LPL (gene 4023); assay: LTEA_HepaRG_LPL: Life Technologies and Expression Analysis (LTEA) Assay for Lipoprotein lipase (LPL) using HepaRG (AID 2283515)
Method in brief: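 Read-out is LPL transcript level by qRT-PCR, normalized to three housekeeping genes and fitted bidirectionally against the DMSO control. Human HepaRG cells received chemicals for 48 h at up to 100 uM.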

[8] = read-out: MicroRNA 122 (MIR122), gene 406906; assay: LTEA_HepaRG_MIR122: Life Technologies and Expression Analysis (LTEA) Assay for MicroRNA 122 (MIR122) using HepaRG (AID 2283516); further: the transcript read is the microRNA miR-122
Method in brief: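 Differentiated human HepaRG cells were exposed 48 h in serum-free induction medium to eight half-log concentrations (top 100 uM, 0.5% DMSO). Transcript level was measured by TaqMan qRT-PCR, normalized to ACTB, GAPDH and POLR2A, and fitted bidirectionally versus DMSO.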

[9] = read-out: matrix metalloproteinase-10 (MMP10), MMP10 (gene 4319); assay: LTEA_HepaRG_MMP10: Life Technologies and Expression Analysis (LTEA) Assay for matrix metalloproteinase-10 (MMP10) using HepaRG (AID 2283517)
Method in brief: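 Gain or loss of MMP10 mRNA is fitted relative to the 0.5% DMSO vehicle. The human hepatic line HepaRG receives a 48-hour serum-free exposure, in duplicate, with a maximum concentration of 100 uM.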

MYC, MYC (gene 4609) = assay: LTEA_HepaRG_MYC: Life Technologies and Expression Analysis (LTEA) Assay for MYC using HepaRG (AID 2283518)
Method in brief: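 Expression changes were scored by TaqMan qRT-PCR with ACTB, GAPDH and POLR2A normalization. Cultures in serum-free induction medium received duplicate 8-point concentration series, highest 100 uM, for 48 h; DMSO (0.5%) served as baseline.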

[10] = read-out: matrix metalloproteinase-3 (MMP3), MMP3 (gene 4314); assay: LTEA_HepaRG_MMP3: Life Technologies and Expression Analysis (LTEA) Assay for matrix metalloproteinase-3 (MMP3) using HepaRG (AID 2283519)
Method in brief: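 HepaRG, human; 48 h dosing, 8 conc. (max 100 uM, half-log), duplicate, 0.5% DMSO. Readout: MMP3 transcript by Fluidigm TaqMan qRT-PCR, ACTB/GAPDH/POLR2A-normalised. Gain or loss fitted vs DMSO.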

[11] = read-out: Paternally Expressed 10 (PEG10), PEG10 (gene 23089); assay: LTEA_HepaRG_PEG10: Life Technologies and Expression Analysis (LTEA) Assay for Paternally Expressed 10 (PEG10) using HepaRG (AID 2283520)
Method in brief: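 Differentiated HepaRG cells, plated 48 h then switched to serum-free induction medium, were exposed in duplicate for 48 h to eight half-log concentrations topping at 100 uM in 0.5% DMSO. PEG10 mRNA was quantified by TaqMan qRT-PCR, normalised to ACTB, GAPDH and POLR2A.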

[12] = read-out: Nuclear factor NF-kappa-B p105 subunit (Homo sapiens) (UniProt P19838); assay: LTEA_HepaRG_NFKB1: Life Technologies and Expression Analysis (LTEA) Assay for Nuclear Factor Kappa B Subunit 1 (NFKB1) using HepaRG (AID 2283521)
Method in brief: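 Differentiated human HepaRG cells in serum-free induction medium with 0.5% DMSO were exposed for 48 h to eight half-log concentrations, top 100 uM, in duplicate. NFKB1 mRNA measured by Fluidigm TaqMan qRT-PCR, normalised to ACTB, GAPDH and POLR2A; bidirectional fit versus DMSO.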

[13] = read-out: Protein phosphatase 2A (PPP2R4), PTPA (gene 5524); assay: LTEA_HepaRG_PPP2R4: Life Technologies and Expression Analysis (LTEA) Assay for Protein phosphatase 2A (PPP2R4) using HepaRG (AID 2283522)
Method in brief: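 Differentiated HepaRG cells in serum-free induction medium were exposed in duplicate for 48 h to eight concentrations, top 100 uM with half-log dilutions, in 0.5% DMSO. PPP2R4 mRNA was quantified by TaqMan qRT-PCR, normalized to ACTB, GAPDH and POLR2A.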

[14] = read-out: Phosphatase and tensin (PTEN), PTEN (gene 5728); assay: LTEA_HepaRG_PTEN: Life Technologies and Expression Analysis (LTEA) Assay for Phosphatase and tensin (PTEN) using HepaRG (AID 2283523)
Method in brief: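 Read-out is PTEN transcript level by multiplexed TaqMan qRT-PCR after 48 h chemical treatment of human HepaRG cultures in serum-free induction medium. Concentrations spanned 100 uM downward in half-log steps, 0.5% DMSO throughout; activity fitted in both directions against vehicle.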

[15] = read-out: Pyruvate Dehydrogenase Kinase 4 (PDK4), PDK4 (gene 5166); assay: LTEA_HepaRG_PDK4: Life Technologies and Expression Analysis (LTEA) Assay for Pyruvate Dehydrogenase Kinase 4 (PDK4) using HepaRG (AID 2283525)
Method in brief: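 In this multiplexed human HepaRG expression assay, cells are treated 48 h with test chemicals across an eight-point range starting at 100 uM. PDK4 mRNA changes, normalized to ACTB/GAPDH/POLR2A, are fitted in both directions relative to vehicle.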

[16] = read-out: NAD(P)H dehydrogenase [quinone] 1 (NQO1), NQO1 (gene 1728); assay: LTEA_HepaRG_NQO1: Life Technologies and Expression Analysis (LTEA) Assay for NAD(P)H dehydrogenase [quinone] 1 (NQO1) using HepaRG (AID 2283526)
Method in brief: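 Differentiated HepaRG cells, plated 48 h and then switched to serum-free induction medium, were exposed in duplicate for 48 h to 8-point half-log concentrations up to 100 uM in 0.5% DMSO. mRNA measured by qRT-PCR, normalized to ACTB, GAPDH, POLR2A; bidirectional fit versus DMSO.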

[17] = read-out: Nuclear factor erythroid 2-related factor 2 (Homo sapiens) (UniProt Q16236); assay: LTEA_HepaRG_NFE2L2: Life Technologies and Expression Analysis (LTEA) Assay for Nuclear factor erythroid 2-related factor 2 (NFE2L2) Transcription Factor using HepaRG (AID 2283527)
Method in brief: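 Transcript level of NFE2L2 is the read-out, measured by microfluidic TaqMan qRT-PCR and normalized to three housekeeping genes. Human HepaRG cultures received test chemical for 48 h at up to 100 uM in half-log steps. Gain or loss of signal is fitted relative to 0.5% DMSO.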

[18] = read-out: succinate dehydrogenase complex iron sulfur subunit B (SDHB), SDHB (gene 6390); assay: LTEA_HepaRG_SDHB: Life Technologies and Expression Analysis (LTEA) Assay for succinate dehydrogenase complex iron sulfur subunit B (SDHB) using HepaRG (AID 2283528)
Method in brief: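 HepaRG cells (~100,000/well, plated 48 h) exposed in duplicate for 48 h in serum-free induction medium to 8-point half-log series from 100 uM in 0.5% DMSO; mRNA by qRT-PCR normalised to ACTB, GAPDH, POLR2A; bidirectional fit versus DMSO.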

[19] = read-out: solute carrier (SLC22A1), SLC22A1 (gene 6580); assay: LTEA_HepaRG_SLC22A1: Life Technologies and Expression Analysis (LTEA) Assay for solute carrier (SLC22A1) using HepaRG (AID 2283524)
Method in brief: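 HepaRG (human liver line), 48 h dosing in serum-free induction medium; 8 conc., half-log down from 100 uM, 0.5% DMSO vehicle, duplicates. Endpoint: SLC22A1 mRNA, qRT-PCR, housekeeping-normalized; gain/loss fit vs DMSO.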

Measured: AC50

Chain of Nuclear factor NF-kappa-B p105 subunit (Homo sapiens) (P19838 whole entry, looked up): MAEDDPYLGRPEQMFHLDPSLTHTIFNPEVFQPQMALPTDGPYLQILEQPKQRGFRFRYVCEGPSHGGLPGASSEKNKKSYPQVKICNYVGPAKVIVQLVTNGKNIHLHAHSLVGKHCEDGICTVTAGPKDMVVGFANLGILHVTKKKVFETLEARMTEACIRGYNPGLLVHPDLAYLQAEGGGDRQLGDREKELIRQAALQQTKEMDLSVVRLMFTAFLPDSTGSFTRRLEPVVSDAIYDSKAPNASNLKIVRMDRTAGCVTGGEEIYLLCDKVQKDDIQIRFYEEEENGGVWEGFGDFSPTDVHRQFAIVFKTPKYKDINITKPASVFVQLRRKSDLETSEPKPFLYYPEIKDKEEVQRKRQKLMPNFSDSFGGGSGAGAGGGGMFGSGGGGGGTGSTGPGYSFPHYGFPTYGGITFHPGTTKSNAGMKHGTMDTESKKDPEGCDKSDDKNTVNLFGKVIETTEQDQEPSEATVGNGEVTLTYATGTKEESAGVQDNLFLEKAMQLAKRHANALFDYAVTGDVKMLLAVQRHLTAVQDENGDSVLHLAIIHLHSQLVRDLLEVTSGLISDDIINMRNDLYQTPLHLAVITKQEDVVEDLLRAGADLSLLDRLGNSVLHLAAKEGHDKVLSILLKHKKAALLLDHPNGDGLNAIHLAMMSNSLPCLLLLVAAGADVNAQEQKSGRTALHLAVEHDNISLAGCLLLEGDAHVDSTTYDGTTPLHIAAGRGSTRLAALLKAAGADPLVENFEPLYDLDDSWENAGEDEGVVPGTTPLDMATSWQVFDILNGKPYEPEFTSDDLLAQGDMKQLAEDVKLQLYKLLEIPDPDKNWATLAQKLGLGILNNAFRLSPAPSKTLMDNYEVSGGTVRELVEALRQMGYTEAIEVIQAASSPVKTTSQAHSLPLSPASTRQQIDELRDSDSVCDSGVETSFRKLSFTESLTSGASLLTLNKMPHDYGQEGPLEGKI
Chain of Nuclear factor erythroid 2-related factor 2 (Homo sapiens) (Q16236 whole entry, looked up): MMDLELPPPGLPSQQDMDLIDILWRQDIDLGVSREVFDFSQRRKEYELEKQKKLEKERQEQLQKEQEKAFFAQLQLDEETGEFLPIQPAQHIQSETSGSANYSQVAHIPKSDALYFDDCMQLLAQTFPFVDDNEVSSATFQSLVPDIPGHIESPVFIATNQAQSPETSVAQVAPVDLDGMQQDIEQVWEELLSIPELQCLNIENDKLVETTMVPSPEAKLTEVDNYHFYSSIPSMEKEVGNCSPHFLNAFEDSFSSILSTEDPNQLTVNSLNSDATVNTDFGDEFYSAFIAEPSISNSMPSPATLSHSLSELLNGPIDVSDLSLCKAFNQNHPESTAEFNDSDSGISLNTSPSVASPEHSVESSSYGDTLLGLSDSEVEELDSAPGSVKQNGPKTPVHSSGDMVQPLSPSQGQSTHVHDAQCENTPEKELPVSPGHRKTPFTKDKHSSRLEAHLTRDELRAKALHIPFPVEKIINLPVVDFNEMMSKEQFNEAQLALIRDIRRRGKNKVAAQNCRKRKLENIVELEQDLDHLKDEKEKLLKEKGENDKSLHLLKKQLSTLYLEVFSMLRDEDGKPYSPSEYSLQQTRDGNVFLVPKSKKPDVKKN

Cc1c(-c2cccnc2)c2ccccc2n1CCCCC(=O)O
active: [15] 27.6 µM
not listed: [19]
inactive: all other assays above

CCC(C)(C)C(=O)O[C@H]1C[C@@H](C)C=C2C=C[C@H](C)[C@H](CC[C@@H]3C[C@@H](O)CC(=O)O3)[C@H]21
not listed: [12]
inactive: all other assays above

Cn1c(=O)cc(Oc2ccc(F)cc2F)c2cnc(NCC(C)(C)O)nc21
active: [4] 18.3 µM | [7] 9.98 µM | MYC, MYC (gene 4609) 22.1 µM | [10] 22.1 µM | [17] 1.3 µM
not listed: [12]
inactive: all other assays above

CC(C)CCO
inactive: all assays above

Nc1ccc(Nc2ccccc2)cc1
active: [4] 50 µM | [6] 83.4 µM | [11] 79.9 µM
not listed: [12]
inactive: all other assays above

O=C(O)CCN(C1(C(=O)NO)CCCC1)S(=O)(=O)c1ccc(Oc2ccc(F)cc2)cc1
inactive: all assays above

Cc1[nH]cnc1C[C@H]1CCc2c(C)c3ccccc3n2C1=O
active: [1] 84 µM | [2] 79.3 µM | [3] 58.7 µM | [4] 11.5 µM | [5] 44.5 µM | [6] 27.7 µM | [7] 79 µM | [8] 14.1 µM | [9] 70.1 µM | MYC, MYC (gene 4609) 31.4 µM | [10] 77.3 µM | [11] 20.8 µM | [13] 73.1 µM | [14] 79.3 µM | [19] 29 µM | [15] 68.3 µM | [17] 44.5 µM | [18] 81.5 µM
inactive: [16]
